For 3 compounds, activity (protection/inhibition) results are on record in PubChem BioAssay AID651871 (Sanford-Burnham Center for Chemical Genomics, 2012).

The test system of the assay is HL-1. As to the kind of experiment: cardiomyocyte survival under oxidative or metabolic stress – cell-based, panel, H9c2 and HL-1, ATP luminescence, set 2, SAR follow-up (AID 651871).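 Also: cells exposed to stressor for 2 h before ATP readout; reference of the scale not given here.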 Conditions: H9c2/HL-1 cardiomyocytes, 2-deoxyglucose stress, with 2-deoxyglucose.
Setting [1] is: run 9, at 79 µM (top of the series).

Molecules are shown by their SMILES.

For `CCOC(=O)c1cccc(NC(=O)CNC(=O)c2cc(-c3cc(OC)c(OC)c(OC)c3)nc3ccccc23)c1`, the activity (protection/inhibition) under setting [1] came to 91.8%.
The same measure, in the same setting: under `COc1ccc2nc(-c3cc(OC)c(OC)c(OC)c3)cc(C(=O)NCC(=O)Nc3ccc(C(C)=O)cc3)c2c1` stands 90%.
In the case of `COc1ccc2c(c1OC)C(=O)N1c3ccccc3C(=O)N(Cc3cccc(Cl)c3Cl)C21` (stereo not given), the activity (protection/inhibition) is 50.7% (run 9, at 19.8 µM (top of the series)); 55.4% (run 9, at 39.5 µM (top of the series)); -7.08% under setting [1].
